Pf growth 96h – Primary qHTS for delayed death inhibitors of the malarial parasite plastid, 96 hour incubation; Potency, µM (titrated, usually from 28.7 µM), without a hit: at the top dose activity change, negative = inhibition, hits mostly inhibitors; P. falciparum luciferase reporter growth, 96 h; AID 504834, 2011; actives 6.9% (n = 320,000); active = well fitted inhibition curve with a large enough effect; inconclusive = small, poorly fitted or top-dose-only effect, or another doubt; inactive = no such curve, though single readings can be large or run the other way; also: % is scaled to controls: 0 for no effect and ±100 for the full control effect
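Erythrocytes infected with luciferase-expressing P. falciparum were dispensed at 2% hematocrit and 0.05% parasitemia (final), then incubated with compounds 96 hours at 37 C in 5% CO2. Luminescence after detection reagent addition reported growth.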
SARS PLP yeast – qHTS of Yeast-based Assay for SARS-CoV PLP; S. cerevisiae expressing SARS-CoV PLpro, growth rescue; Potency, µM (titrated, usually from 32.9 µM), for the others: at the highest dose activity, positive = growth rescue, most hits filed as activators; actives 0.19% (n = 330,000); also: 0% is about no effect; nearly all actives have a fitted effect of over 55% in size
Pf growth 48h – Primary qHTS for delayed death inhibitors of the malarial parasite plastid, 48 hour incubation; P. falciparum luciferase growth in erythrocytes, 48 h; Potency, µM (top dose mostly 28.7 µM), for inactives: at the highest dose activity change, negative = inhibition, most hits filed as inhibitors; actives 5.9% (n = 310,000); AID 504832, 2011; active = well fitted inhibition curve with a large enough effect; inconclusive = small, poorly fitted or top-dose-only effect, or another doubt; inactive = no such curve, though single readings can be large or run the other way; also: % is scaled to controls: 0 for no effect and ±100 for the full control effect
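In quantitative HTS format, infected erythrocytes bearing luciferase-reporter parasites were treated for a single generation at 37 C. Luminescence after adding detection reagent served as the growth measure.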
NS1 inh – qHTS Assay for Inhibitors of Influenza NS1 Protein Function; Potency, µM (doses to about 46.1 µM), for the others: at the highest dose activity, positive = more growth; actives 0.4% (n = 270,000); also: actives are rising curves; nearly all actives have a fitted effect of over 50% in size
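In this qHTS, NS1 from influenza A is expressed in budding yeast, where it slows growth. Cells are switched from glucose to 2% galactose medium (pH 6.0, -URA), treated with compound, and growth recovery is read at OD600.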
Numbers without * were called inactive. An excerpt weighted towards active compounds, which were near 10% of everything screened. Unless noted, calls follow the shape of the full dose curve. Potency is read from the fitted curve at half-maximal effect.

Cc1cccc(C)c1NC(=O)c1cn(-c2ccccc2)nc1-c1ccccc1 was read as Pf growth 96h -42.4%, SARS PLP yeast 0.3%, Pf growth 48h -23.4% and NS1 inh -1.1%.
Cc1cc(C)n(/N=C/c2ccc(O)cc2)c(=O)c1C#N was read as Pf growth 96h -0.5%, SARS PLP yeast -0.4%, Pf growth 48h 8.4% and NS1 inh 3.7%.
For COc1cccc(-n2cc(CNC(=O)C3CCC(=O)N(C4CC4)C3)cn2)c1 (stereo unspecified) the results were Pf growth 96h 34.3%, SARS PLP yeast 5.0%, Pf growth 48h 0.2% and NS1 inh 0.5%.
For Cc1ccc2cc3c(NC(=O)c4ccco4)nn(C)c3nc2c1 the results were Pf growth 96h 8.28µM*, SARS PLP yeast -4.9%, Pf growth 48h inconclusive and NS1 inh -61.3%.
Screening C=C/C(C)=C/[C@@]1(C)SC(=O)C(C)=C1O returned NS1 inh -13.9%.
`CC1CCCCN1CCNC(=O)c1ccc2c(c1)N(Cc1cccc(Cl)c1)C(=O)c1ccccc1S2=O` (stereo unspecified) gave Pf growth 96h 1.6%, SARS PLP yeast 1.6%, Pf growth 48h 2.94µM* and NS1 inh -2.9%.
`CCOc1ccc(NC(=O)c2ccc3c(c2)N(Cc2ccc(F)cc2)C(=O)CS3=O)cc1` (stereo unspecified) gave Pf growth 96h inconclusive, SARS PLP yeast -3.1%, Pf growth 48h 10.4µM* and NS1 inh inconclusive.
Cc1ccc(-c2cnc(N)n2C)cc1C was read as Pf growth 96h 4.65µM*, SARS PLP yeast -8.5%, Pf growth 48h inconclusive and NS1 inh -4.6%.
Cn1c(=O)oc2cc(S(=O)(=O)NCCC(=O)NC3CCCc4ccccc43)ccc21 (stereo unspecified) was read as Pf growth 96h -5.8%, SARS PLP yeast 1.2%, Pf growth 48h -17.0% and NS1 inh 5.1%.
`CSCC[C@H](NC(=O)[C@H](Cc1ccccc1)n1c(=O)[nH]c2ccccc2c1=O)C(=O)N1CCC(C(=O)O)CC1` gave Pf growth 96h inconclusive, SARS PLP yeast 6.0%, Pf growth 48h -12.7% and NS1 inh inconclusive.
`CCOC(=O)c1ccc(NC(=O)C2CCCO2)cc1` (stereo unspecified) gave Pf growth 96h -2.4%, SARS PLP yeast -11.6%, Pf growth 48h 62.5% and NS1 inh -13.4%.
For CCN(CC)CCCN(Cc1cc2cc(OC)c(OC)cc2[nH]c1=O)C(=O)Nc1ccccc1 the results were SARS PLP yeast 1.6%, Pf growth 48h inconclusive and NS1 inh 3.4%.
COc1cc(O)c(C(CCN2CCN(c3ccccc3)CC2)c2ccc3c(c2)OCO3)c(OC)c1 (stereo unspecified) was read as Pf growth 96h 0.329µM*, SARS PLP yeast 0.2%, Pf growth 48h 0.828µM* and NS1 inh -0.8%.
`COc1ccc(-c2ccc(F)cc2)cc1[C@H]1[C@H]2C=CC[C@@H](C)[C@@H]2C(=O)N1Cc1ccccc1` gave Pf growth 96h inconclusive, SARS PLP yeast -6.7%, Pf growth 48h 11.7µM* and NS1 inh 8.4%.
Screening O=C(NCc1n[nH]c(=S)n1-c1ccc([N+](=O)[O-])cc1)c1ccc(S(=O)(=O)N2CCOCC2)cc1 returned Pf growth 96h 6.57µM*, SARS PLP yeast -5.4% and Pf growth 48h 5.6%.
`CCOc1ccc2nc(N(CCN(C)C)C(=O)c3ccc4c(c3)CCCC4)sc2c1` gave Pf growth 96h inconclusive, SARS PLP yeast -1.0%, Pf growth 48h -21.9% and NS1 inh -10.1%.
Screening Nc1nc2ccccc2n1/N=C/c1ccc(Br)cc1 returned Pf growth 96h 10.4µM*, SARS PLP yeast -13.5%, Pf growth 48h -77.2% and NS1 inh -14.9%.
Screening O=C(/C=C/c1ccccc1)NC(=S)Nc1ccc(N2CCOCC2)cc1 returned Pf growth 96h -15.3%, SARS PLP yeast 12.6%, Pf growth 48h 5.4% and NS1 inh 9.1%.
Screening COc1cc(CNCCO)ccc1OCCc1ccccc1 returned Pf growth 96h 7.9%, SARS PLP yeast 4.3%, Pf growth 48h -19.4% and NS1 inh 6.4%.
For Cc1cccn2c(=O)c3cc(C(=O)NCCN4CCOCC4)c(=N)n(CCN4CCOCC4)c3nc12 the results were Pf growth 96h -7.5%, SARS PLP yeast 0.3%, Pf growth 48h inconclusive and NS1 inh 3.3%.
Screening COc1ccc(-n2nc(C(=O)NCC(=O)NCc3ccc(F)cc3)c3ccccc3c2=O)c(OC)c1 returned Pf growth 96h 10.4µM*, SARS PLP yeast 2.9%, Pf growth 48h 8.4% and NS1 inh 2.7%.
Cc1ccccc1CN1C(=O)c2ccccc2S(=O)c2ccc(C(=O)NCCCN3CCOCC3)cc21 (stereo unspecified) was read as Pf growth 96h 1.47µM*, SARS PLP yeast 23.0%, Pf growth 48h inconclusive and NS1 inh 6.0%.
Screening COc1ccccc1CCNC(=O)c1cc(C2CC2)nc2c1cnn2C(C)C returned Pf growth 96h 10.4µM*, SARS PLP yeast -2.5% and Pf growth 48h inconclusive.
Screening O=C(NCC(c1ccco1)N1CCCCC1)c1cc2c(s1)CCCC2 (stereo unspecified) returned Pf growth 96h 1.65µM*, SARS PLP yeast 5.6% and Pf growth 48h 8.28µM*.
`CN(C)c1ccc(N=Nc2nc3ccccc3n2C)cc1` gave Pf growth 96h inconclusive, SARS PLP yeast -13.9%, Pf growth 48h 4.0% and NS1 inh -34.5%.
Cc1cc(C)cc(CC2CC(=O)N(c3cc(C)ccc3C)C2=O)c1 (stereo unspecified) was read as Pf growth 96h 304.0%, SARS PLP yeast -8.5%, Pf growth 48h -19.6% and NS1 inh -2.1%.
Screening COc1cc(OC)cc(C(=O)Nc2nc3ccc(S(C)(=O)=O)cc3s2)c1 returned Pf growth 96h 118.4%, SARS PLP yeast -4.3% and Pf growth 48h 105.2%.
CCCCn1c(NC(=S)Nc2ccccc2)nc2ccccc21 was read as Pf growth 96h inconclusive, SARS PLP yeast -40.8%, Pf growth 48h 5.22µM* and NS1 inh -1.6%.
For Cc1ccc2[nH]c(CSc3ccccc3)cc(=O)c2c1 the results were Pf growth 96h 13.1µM*, SARS PLP yeast -1.2%, Pf growth 48h inconclusive and NS1 inh -4.4%.
Screening CN1CCN(CCC=C2c3ccccc3Sc3ccc(S(=O)(=O)N(C)C)cc32)CC1 returned Pf growth 96h 10.7µM* and Pf growth 48h 11.7µM*.
`CC(=O)Nc1ccc(NC(=O)C(=O)N/N=C/c2cccnc2)cc1` gave Pf growth 96h 2.1%, SARS PLP yeast -3.0%, Pf growth 48h 12.2% and NS1 inh -0.8%.
Screening Cc1cccc(C)c1NC(=O)CSc1nc2ccccc2c(=O)[nH]1 returned Pf growth 96h 0.415µM*, SARS PLP yeast 1.0%, Pf growth 48h -0.2% and NS1 inh -2.4%.
For CCC(C)Sc1ccc([C@@H]2[C@H]3C(=O)N(CC)C(=O)[C@H]3[C@]3(C(=O)OC)CCCCN23)cc1 (stereo partly specified) the results were Pf growth 96h 3.29µM*, SARS PLP yeast -0.8% and Pf growth 48h 2.62µM*.
